Results: PubChem BioAssay (EPA / NIEHS)
Active and inactive are the calls of the source. How the source made its calls: active means hit-call score of the fitted dose curve at least 0.9, where 1 is the maximum; inactive means score below 0.9.

Legend:
Details in all cases: mRNA level, 48 h; actives raise or lower the signal
[1] = read-out: Ezrin (EZR), EZR (gene 7430); assay: LTEA_HepaRG_EZR: Life Technologies and Expression Analysis (LTEA) Assay for Ezrin (EZR) using HepaRG (AID 2283491)
Method in brief: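 Differentiated human HepaRG cells, 48 h after plating, were exposed in serum-free induction medium for 48 hours to eight half-log concentrations up to 100 uM in 0.5% DMSO. EZR mRNA was measured by TaqMan qRT-PCR, normalized to ACTB, GAPDH and POLR2A, and fitted bidirectionally against DMSO.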

[2] = read-out: Cytochrome P450 3A7 (Homo sapiens) (UniProt P24462); assay: LTEA_HepaRG_CYP3A7: Life Technologies and Expression Analysis (LTEA) Assay for CYP3A7 using HepaRG (AID 2283492)
Method in brief: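 Cells were thawed, plated, cultured 48 h, then treated for a further 48 h with chemicals (eight-point half-log series from 100 uM, 0.5% DMSO). RNA was isolated and CYP3A7 expression quantified by qRT-PCR normalised to ACTB, GAPDH and POLR2A.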

CYP3A5 (gene 1577) = assay: LTEA_HepaRG_CYP3A5: Life Technologies and Expression Analysis (LTEA) Assay for CYP3A5 using HepaRG (AID 2283493)
Method in brief: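 Readout was CYP3A5 mRNA by qRT-PCR. HepaRG cultures were exposed for 48 h in serum-free induction medium to chemicals at up to 100 uM, and responses were fitted in both directions relative to DMSO vehicle.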

[3] = read-out: Fatty Acid-Binding Protein 1 (FABP1), FABP1 (gene 2168); assay: LTEA_HepaRG_FABP1: Life Technologies and Expression Analysis (LTEA) Assay for Fatty Acid-Binding Protein 1 (FABP1) using HepaRG (AID 2283494)
Method in brief: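 Values reflect bidirectional concentration-response fitting of FABP1 mRNA change against 0.5% DMSO controls. Human HepaRG cultures received eight half-log doses (top 100 uM) for 48 h; expression quantified by TaqMan qRT-PCR with housekeeping-gene normalization.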

[4] = read-out: Cytochrome P450 4A22 (Homo sapiens) (UniProt Q5TCH4); assay: LTEA_HepaRG_CYP4A22: Life Technologies and Expression Analysis (LTEA) Assay for Cytochrome P450 4A22 (CYP4A22) using HepaRG (AID 2283495)
Method in brief: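 Cryopreserved HepaRG cells, plated and cultured 48 h, then switched to serum-free induction medium and treated 48 h (duplicates, up to 100 uM, half-log steps, 0.5% DMSO). Expression change of CYP4A22 was fitted bidirectionally against vehicle.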

[5] = read-out: Cytochrome P450 7A1 (Homo sapiens) (UniProt P22680); assay: LTEA_HepaRG_CYP7A1: Life Technologies and Expression Analysis (LTEA) Assay for Cytochrome P450 7A1 (CYP7A1) using HepaRG (AID 2283496)
Method in brief: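 Using 0.5% DMSO as vehicle and baseline, chemicals were tested in duplicate over an 8-point range from 100 uM on HepaRG cells for 48 h; qRT-PCR signals were normalised to ACTB, GAPDH and POLR2A.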

[6] = read-out: Glutathione S-Transferase (GSTA2), GSTA2 (gene 2939); assay: LTEA_HepaRG_GSTA2: Life Technologies and Expression Analysis (LTEA) Assay for Glutathione S-Transferase (GSTA2) using HepaRG (AID 2283497)
Method in brief: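 Oxidative-stress marker GSTA2 is quantified by TaqMan qRT-PCR in HepaRG cultures treated 48 h across an eight-point range to 100 uM. Expression is normalized to endogenous controls and compared with 0.5% DMSO vehicle.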

[7] = read-out: Glutamate-cysteine ligase catalytic (GCLC), GCLC (gene 2729); assay: LTEA_HepaRG_GCLC: Life Technologies and Expression Analysis (LTEA) Assay for Glutamate-cysteine ligase catalytic (GCLC) using HepaRG (AID 2283498)
Method in brief: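 Oxidative-stress marker GCLC is measured as mRNA change in human HepaRG liver cells after 48 h chemical treatment in 0.5% DMSO, eight concentrations from 100 uM. Activity is fitted bidirectionally against vehicle.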

[8] = read-out: growth arrest and DNA damage 45 (GADD45G), GADD45G (gene 10912); assay: LTEA_HepaRG_GADD45G: Life Technologies and Expression Analysis (LTEA) Assay for growth arrest and DNA damage 45 (GADD45G) using HepaRG (AID 2283499)
Method in brief: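 Human hepatic HepaRG line treated 48 h with chemicals (eight concentrations, half-log steps from 100 uM); transcript induction or repression of GADD45G scored by qRT-PCR versus DMSO vehicle.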

[9] = read-out: Glutamate-cysteine ligase regulatory (GCLM), GCLM (gene 2730); assay: LTEA_HepaRG_GCLM: Life Technologies and Expression Analysis (LTEA) Assay for Glutamate-cysteine ligase regulatory (GCLM) using HepaRG (AID 2283500)
Method in brief: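 In this multiplexed HepaRG gene-expression assay, GCLM mRNA change after 48 h treatment (8 concentrations, max 100 uM) was scored against DMSO by bidirectional curve fitting.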

[10] = read-out: Glutathione S-transferase M3 (GSTM3), GSTM3 (gene 2947); assay: LTEA_HepaRG_GSTM3: Life Technologies and Expression Analysis (LTEA) Assay for Glutathione S-transferase M3 (GSTM3) using HepaRG (AID 2283501)
Method in brief: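 Changes in GSTM3 expression, an oxidative-stress marker, were scored by bidirectional curve fitting against 0.5% DMSO vehicle. Human HepaRG cultures received chemicals for 48 h in duplicate, highest concentration 100 uM with half-log dilutions.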

[11] = read-out: Heat shock 70 kDa protein 1 (HSPA1A), gene 3303; assay: LTEA_HepaRG_HSPA1A: Life Technologies and Expression Analysis (LTEA) Assay for Heat shock 70 kDa protein 1 (HSPA1A) using HepaRG (AID 2283502)
Method in brief: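 An oxidative-stress marker readout: HepaRG cells treated 48 h in duplicate with an eight-point series (highest 100 uM) had HSPA1A mRNA quantified by TaqMan qRT-PCR. Activity was fitted in both directions using 0.5% DMSO as baseline.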

[12] = read-out: Hypoxia-inducible factor 1-alpha (Homo sapiens) (UniProt Q16665); assay: LTEA_HepaRG_HIF1A: Life Technologies and Expression Analysis (LTEA) Assay for Hypoxia-inducible factor 1 (HIF1A) Trancription factor using HepaRG (AID 2283503);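 further: HIF1A transcript by TaqMan qRT-PCR normalized to ACTB GAPDH and POLR2A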
Method in brief: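 Gain- or loss-of-signal HIF1A mRNA changes are fitted against a DMSO baseline. HepaRG cultures receive eight concentrations, highest 100 uM, for 48 h in serum-free induction medium with 0.5% DMSO.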

[13] = read-out: 3-Hydroxy-3-Methylglutaryl-CoA Synthase 2 (HMGCS2), HMGCS2 (gene 3158); assay: LTEA_HepaRG_HMGCS2: Life Technologies and Expression Analysis (LTEA) Assay for 3-Hydroxy-3-Methylglutaryl-CoA Synthase 2 (HMGCS2) using HepaRG (AID 2283504)
Method in brief: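 Expression of HMGCS2 in human HepaRG liver cells is measured by qRT-PCR 48 h after dosing (highest 100 uM, half-log series, 0.5% DMSO). Values come from bidirectional concentration-response fitting with DMSO as baseline.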

HGF (gene 3082) = assay: LTEA_HepaRG_HGF: Life Technologies and Expression Analysis (LTEA) Assay for Hepatocyte Growth Facto (HGF) using HepaRG (AID 2283505)
Method in brief: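 Gain or loss of HGF mRNA in human HepaRG liver cells after 48 h chemical exposure; eight concentrations up to 100 uM with 0.5% DMSO vehicle, quantified by TaqMan qRT-PCR.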

[14] = read-out: Insulin Like Growth Factor 1 (IGF1), IGF1 (gene 3479); assay: LTEA_HepaRG_IGF1: Life Technologies and Expression Analysis (LTEA) Assay for Insulin Like Growth Factor 1 (IGF1) using HepaRG (AID 2283506)
Method in brief: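 Endpoint: IGF1 mRNA change by qRT-PCR, housekeeping-normalized, fitted bidirectionally relative to 0.5% DMSO vehicle. Human HepaRG cells were treated 48 h in serum-free induction medium, eight half-log concentrations topping at 100 uM.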

[15] = read-out: Intercellular Adhesion Molecule 1 (ICAM1), ICAM1 (gene 3383); assay: LTEA_HepaRG_ICAM1: Life Technologies and Expression Analysis (LTEA) Assay for Intercellular Adhesion Molecule 1 (ICAM1) using HepaRG (AID 2283507)
Method in brief: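 Gain or loss of transcript in HepaRG hepatic cells is quantified by qRT-PCR after 48 h chemical exposure (up to 100 uM, half-log steps), with DMSO as baseline.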

[16] = read-out: Insulin-like growth factor-binding protein 1 (IGFBP1), IGFBP1 (gene 3484); assay: LTEA_HepaRG_IGFBP1: Life Technologies and Expression Analysis (LTEA) Assay for Insulin-like growth factor-binding protein 1 (IGFBP1) using HepaRG (AID 2283508)
Method in brief: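 mRNA induction or loss was quantified by qRT-PCR after 48 h chemical exposure of human HepaRG cells, with 0.5% DMSO as vehicle and baseline. Concentration-response over eight points up to 100 uM.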

[17] = read-out: Interleukin 6 (IL6), IL6 (gene 3569); assay: LTEA_HepaRG_IL6: Life Technologies and Expression Analysis (LTEA) Assay for Interleukin 6 (IL6) using HepaRG (AID 2283509)
Method in brief: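 Changes in IL6 mRNA, up or down relative to 0.5% DMSO controls, were derived from concentration-response curves in human HepaRG cells treated for 48 h at up to 100 uM, with ACTB, GAPDH and POLR2A as normalizers.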

[18] = read-out: Interleukin 6 Receptor (IL6R), IL6R (gene 3570); assay: LTEA_HepaRG_IL6R: Life Technologies and Expression Analysis (LTEA) Assay for Interleukin 6 Receptor (IL6R) using HepaRG (AID 2283510);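 further: TaqMan qRT-PCR signal normalized to ACTB GAPDH and POLR2A housekeeping genes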
Method in brief: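 In this HepaRG screen, test chemicals act on cells for 48 h at up to 100 uM (eight half-log points, duplicate wells). IL6R expression is quantified by qRT-PCR after normalization to ACTB, GAPDH and POLR2A, with DMSO as baseline.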

Measured: AC50

Chain of Cytochrome P450 3A7 (Homo sapiens) (P24462 whole entry, looked up): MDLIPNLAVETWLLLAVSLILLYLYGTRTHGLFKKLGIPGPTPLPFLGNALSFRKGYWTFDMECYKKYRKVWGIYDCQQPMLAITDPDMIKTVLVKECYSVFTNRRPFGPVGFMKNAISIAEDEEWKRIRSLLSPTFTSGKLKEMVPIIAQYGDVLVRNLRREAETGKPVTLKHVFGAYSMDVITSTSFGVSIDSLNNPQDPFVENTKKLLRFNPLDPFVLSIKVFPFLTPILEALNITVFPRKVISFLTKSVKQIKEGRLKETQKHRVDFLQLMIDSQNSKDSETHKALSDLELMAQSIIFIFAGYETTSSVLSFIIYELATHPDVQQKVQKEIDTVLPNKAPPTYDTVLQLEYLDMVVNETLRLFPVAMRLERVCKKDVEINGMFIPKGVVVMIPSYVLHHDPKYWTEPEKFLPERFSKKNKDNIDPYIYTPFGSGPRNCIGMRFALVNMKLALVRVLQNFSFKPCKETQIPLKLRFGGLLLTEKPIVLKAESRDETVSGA
Chain of Hypoxia-inducible factor 1-alpha (Homo sapiens) (Q16665 whole entry, looked up): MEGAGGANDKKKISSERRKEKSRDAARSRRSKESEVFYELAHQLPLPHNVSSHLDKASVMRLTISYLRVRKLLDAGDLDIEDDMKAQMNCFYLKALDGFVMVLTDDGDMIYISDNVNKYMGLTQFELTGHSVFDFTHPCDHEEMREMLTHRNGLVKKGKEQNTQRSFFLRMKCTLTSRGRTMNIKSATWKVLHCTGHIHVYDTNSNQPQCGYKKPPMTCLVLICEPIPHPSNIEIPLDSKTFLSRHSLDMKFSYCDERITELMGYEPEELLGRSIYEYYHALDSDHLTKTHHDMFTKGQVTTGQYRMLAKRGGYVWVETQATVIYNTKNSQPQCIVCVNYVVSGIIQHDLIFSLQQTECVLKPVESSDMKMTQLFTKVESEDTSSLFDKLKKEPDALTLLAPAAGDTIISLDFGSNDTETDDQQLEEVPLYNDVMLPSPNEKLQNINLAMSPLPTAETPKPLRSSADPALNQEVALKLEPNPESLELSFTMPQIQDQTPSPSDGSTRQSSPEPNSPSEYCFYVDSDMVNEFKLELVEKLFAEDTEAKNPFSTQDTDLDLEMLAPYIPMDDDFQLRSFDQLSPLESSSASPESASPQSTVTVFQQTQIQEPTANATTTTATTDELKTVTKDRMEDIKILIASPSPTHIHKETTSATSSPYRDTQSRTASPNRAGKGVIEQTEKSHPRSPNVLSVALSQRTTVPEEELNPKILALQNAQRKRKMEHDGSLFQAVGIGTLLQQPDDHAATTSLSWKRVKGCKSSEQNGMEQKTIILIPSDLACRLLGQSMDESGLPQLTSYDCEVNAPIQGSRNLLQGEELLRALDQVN

O=C1CCC(C2CCCCC2)CC1
inactive: [1] | [2] | CYP3A5 (gene 1577) | [3] | [4] | [5] | [6] | [7] | [8] | [9] | [10] | [11] | [12] | [13] | HGF (gene 3082) | [14] | [15] | [16] | [17]

CCN(Cc1cccc(S(=O)(=O)O)c1)c1ccc(C(=C2C=CC(=[N+](CC)Cc3cccc(S(=O)(=O)O)c3)C=C2)c2ccccc2S(=O)(=O)[O-])cc1
inactive: [1] | [2] | CYP3A5 (gene 1577) | [3] | [4] | [5] | [6] | [7] | [8] | [10] | [11] | [12] | [13] | HGF (gene 3082) | [14] | [15] | [16] | [17]

CCCCCCCCOc1ccc(C(=O)c2ccccc2)c(O)c1
inactive: [1] | [2] | CYP3A5 (gene 1577) | [3] | [4] | [5] | [6] | [7] | [8] | [10] | [11] | [12] | [13] | HGF (gene 3082) | [14] | [15] | [16] | [17]

NCc1cccc(C2CCN(C(=O)c3ccc(C#Cc4ccccc4F)o3)CC2)c1
active: [2] 77.7 µM | CYP3A5 (gene 1577) 81.1 µM | [4] 81 µM | [5] 86.3 µM | [6] 78.9 µM | [13] 93.8 µM | HGF (gene 3082) 79.5 µM | [18] 82.5 µM
inactive: [1] | [3] | [7] | [8] | [9] | [10] | [11] | [12] | [14] | [15] | [16] | [17]

CC(C)(O)c1ccc(CNC(=O)c2cccnc2Oc2ccc3nonc3c2)cc1
active: [2] 6.62 µM | [14] 22.7 µM
inactive: [1] | CYP3A5 (gene 1577) | [3] | [4] | [5] | [6] | [7] | [8] | [9] | [10] | [11] | [12] | [13] | HGF (gene 3082) | [15] | [16] | [17]

CCN(CC)C(=O)c1cc(S(=O)(=O)Cc2ccccc2)c(N2CCC(c3ccccc3)CC2)cc1N(CC)CCN(C)C
active: [2] 1.9 µM | CYP3A5 (gene 1577) 32.2 µM | [6] 4.51 µM | [7] 30.7 µM | [8] 20.5 µM | [11] 24.5 µM | [13] 35.5 µM | [15] 19 µM | [16] 32.2 µM | [17] 36.3 µM
inactive: [1] | [3] | [4] | [5] | [10] | [12] | HGF (gene 3082) | [14]
